Laboratory results as given in the supplement of paper PMC6555819.

Assays:
Test in all cases: PBM binding z-score (relative to random genomic background probes); higher = stronger binding; sequences stand for … in GC…GCGATTGACAGCGTAGAATGAAGG
[1] = tested on: PPARg:RXRa DBDmut IVT, anti-RXR (DBD mutation: RXRa K156A/R161A, NR concentration 270 nM, RXRa partner concentration 90 nM)
How it was run: (§1)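 Ligand-free nuclear receptor dimers were bound for 1 h to custom Agilent 4×180K protein-binding microarrays. Detection used antibodies against each partner (one per run). Binding z-scores rest on regression-normalized fluorescence, with random background probes as the reference.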

[2] = tested on: PPARg:RXRa IVT, anti-PPARg (NR concentration 270 nM, RXRa partner concentration 90 nM)
How it was run: as §1

[3] = tested on: PPARg DBDmut:RXRa IVT, anti-PPARg (DBD mutation: PPARg1 K132A/R137A, NR concentration 270 nM, RXRa partner concentration 90 nM)
How it was run: as §1

[4] = tested on: PPARg DBDmut IVT, anti-PPARg (DBD mutation: PPARg1 K132A/R137A, NR concentration 270 nM)
How it was run: as §1

[5] = tested on: PPARg homodimer (NR concentration 180 nM)
How it was run: as §1

[6] = tested on: PXR:RXRa (NR concentration 270 nM, RXRa partner concentration 90 nM)
How it was run: as §1

[7] = tested on: PXR homodimer (NR concentration 270 nM)
How it was run: as §1

[8] = tested on: RARa:RXR (NR concentration 270 nM, RXRa partner concentration 90 nM)
How it was run: as §1

[9] = tested on: RARa homodimer (NR concentration 270 nM)
How it was run: as §1

[10] = tested on: RARb:RXRa (NR concentration 270 nM, RXRa partner concentration 90 nM)
How it was run: as §1

[11] = tested on: RARb homodimer (NR concentration 270 nM)
How it was run: as §1

[12] = tested on: RARg:RXRa (NR concentration 270 nM, RXRa partner concentration 90 nM)
How it was run: as §1

[13] = tested on: RARg homodimer (NR concentration 270 nM)
How it was run: as §1

[14] = tested on: RXRa DBDmut IVT, anti-RXR (DBD mutation: RXRa K156A/R161A, NR concentration 90 nM)
How it was run: as §1

[15] = tested on: RXRa homodimer (NR concentration 180 nM)
How it was run: as §1

[16] = tested on: THRa:RXRa (NR concentration 90 nM, RXRa partner concentration 90 nM)
How it was run: as §1

[17] = tested on: THRa homodimer (NR concentration 90 nM)
How it was run: as §1

[18] = tested on: VDR homodimer (NR concentration 270 nM)
How it was run: as §1

| Sequence | PBM binding z-score [1] | PBM binding z-score [2] | PBM binding z-score [3] | PBM binding z-score [4] | PBM binding z-score [5] | PBM binding z-score [6] | PBM binding z-score [7] | PBM binding z-score [8] | PBM binding z-score [9] | PBM binding z-score [10] | PBM binding z-score [11] | PBM binding z-score [12] | PBM binding z-score [13] | PBM binding z-score [14] | PBM binding z-score [15] | PBM binding z-score [16] | PBM binding z-score [17] | PBM binding z-score [18] |
| --- | --- | --- | --- | --- | --- | --- | --- | --- | --- | --- | --- | --- | --- | --- | --- | --- | --- | --- |
| GTTGCTAGGTCAACTGATGGTCAGCTAAAGCTCG | 5.15 | 4.94 | 1.14 | -0.255 | 1.33 | 1.47 | -0.554 | 3.03 | -0.133 | 4.26 | 3.54 | 5.4 | 5.9 | 1.48 | 3.11 | 3.09 | 1.46 | 0.164 |
| GCTCGGAGGACAAGGTCAGAGCCTTGTCCGTAGA | -0.797 | 1.42 | -1 | -0.556 | 0.956 | 1.46 | -0.573 | 1.8 | -0.489 | 3.49 | 2.82 | 3.32 | 3.39 | 0.219 | 2.81 | 2.78 | 1.01 | 0.502 |
| TCGAGTCGGTTAGTCGGGGCATTCAGCCAACATA | 0.436 | -0.0905 | -0.814 | -1.24 | -0.388 | -0.0849 | -0.566 | -0.027 | -1.36 | -0.00486 | -0.0359 | -0.443 | -0.657 | 0.05 | -0.48 | 0.291 | -0.232 | 0.101 |
| TCAGACAGGTGAAGGTAACTCTGGTACGCAGTCG | 2.58 | 0.996 | 0.246 | -0.784 | 0.246 | 0.678 | 0.0805 | 0.872 | 0.122 | 1.07 | 0.721 | 0.492 | 0.535 | 1.03 | 0.951 | 1.01 | 0.16 | 0.154 |
| TATACAGGGTCAAAGGCCAGAATACGAATGTCGA | 1.98 | 4.81 | 2.92 | 2.34 | 2.02 | 3.86 | 0.553 | 5.78 | 0.841 | 4.28 | 3.2 | 5.71 | 5.1 | 2.7 | 6.99 | 3.41 | 0.697 | 2.6 |
| CGTCCAAGGACAGCAGGTCAGTGAAAGCGACGTG | 0.0757 | 0.113 | -1.43 | -0.869 | -0.0601 | 0.288 | -0.263 | 0.676 | -0.162 | 2.37 | 2.36 | 1.72 | 2.06 | 0.0474 | 0.679 | 2.46 | 0.788 | -0.264 |
| CAAACTAGGTCAAGAGATCAAAGTCCGCTTCCCG | 8.62 | 8.28 | 2.03 | 2.4 | 2.15 | 1.51 | 0.0869 | 2.57 | 0.821 | 3.92 | 3.07 | 4.48 | 4.39 | 1.59 | 3.3 | 2.63 | 0.798 | 0.64 |
| ACTATTCGTTGACTTAGGGCAACCGATACGACGC | -0.214 | 0.623 | 1.11 | 1.54 | 0.718 | 0.152 | 0.211 | 0.392 | 0.76 | 0.866 | 0.887 | 0.792 | 0.996 | 0.445 | 0.633 | 0.912 | 0.963 | 0.261 |
| AATACAGGGTCACTAGGCCAGATTAGGTACGAAT | 3.7 | 5.68 | 1.98 | 3.15 | 2.45 | 3.32 | 0.427 | 4.17 | 0.909 | 4.09 | 3.44 | 5.37 | 4.96 | 3.03 | 5.9 | 3.57 | 1.46 | 2.83 |
| AGTCAAAGTTCAGGACGAGGTTACGTAAAGCACG | -0.0298 | 2.22 | 0.501 | 0.266 | 2.73 | 4.73 | 2.59 | 4.38 | 1.13 | 4.46 | 3.96 | 5.81 | 5.25 | 3.2 | 4.19 | 3.92 | 1.81 | 3.15 |
| TCTCGGAGGACACGAAAGGTCCGAGCTCGACATC | 1.48 | -0.219 | -0.586 | -0.37 | -0.226 | 0.0287 | -0.785 | 0.412 | -1.1 | 1.47 | 0.997 | 0.805 | 1.35 | 0.605 | 0.384 | 1.62 | 0.526 | 0.0895 |
| GGTACGAGGGCATTCGAGTTGATAGCATGGCGAT | 1.41 | 1.41 | -0.377 | -0.67 | -0.0678 | 3.64 | 1.73 | 0.568 | -0.0392 | 1.95 | 0.849 | 1.06 | 1.61 | 3.01 | 0.971 | 3.28 | -0.337 | 3.68 |
| ACATACAGGTGATGAAGGTAACTCAGGCTATCAT | 1.27 | 1.16 | 1.17 | 0.566 | 0.36 | 0.132 | 0.441 | 0.745 | 0.688 | 0.588 | 0.492 | 0.787 | 0.615 | 0.27 | 0.874 | 1.16 | 0.135 | 0.174 |
| GCGACTGGGGCAATGCAGGTTACCATAAGGTTGG | 4.37 | 4.53 | -0.0887 | -0.128 | 0.0203 | 0.548 | -0.5 | 0.919 | -0.465 | 0.959 | 1.14 | 0.631 | 0.677 | -0.584 | 0.553 | 2.56 | -0.0652 | -0.0846 |
| CGTCCAAGGTCAAGGTCAGTCAAAGAGACTCGAA | 4.13 | 4.78 | 1.48 | -0.095 | 4.54 | 4.99 | 1.7 | 5.42 | 2.49 | 5.83 | 5.15 | 6.95 | 7.59 | 4.09 | 6.7 | 4.16 | 3.61 | 3.55 |
